PubChem BioAssay AID1745847 (National Center for Advancing Translational Sciences (NCATS), 2022)
The whole screen tested about 2,100 compounds, of which about 670 (32%) were called active. Another 50% or so got no clear call; they are omitted. This is one part of the list. Unmarked numbers belong to inactive results. Calls come from the whole dose curve; as a rule, active = well fitted inhibition curve with a large enough effect; inconclusive = small, poorly fitted or top-dose-only effect; inactive = no such curve, though single readings can be large or run the other way.
% is set by controls: 0 for no effect and ±100 for the full control effect; potency is the fitted concentration of half-maximal effect.

Experiment: CMV-Luciferase Counterscreen for Inhibitors of ATXN expression; note: nearly all actives have a fitted effect of over 55% in size
Conditions: HEK-293 CMV-luciferase reporter, luminescence, 24 h; series mostly up to 57.5 µM; activity change, negative = inhibition: at the top concentration
For `COc1ccc(C(=O)N2CCN(c3nc(C4CC4)nc4sc(C)c(C)c34)CC2)cc1`, the Potency was 17.8 µM (active). For `O=C(/C=C/c1ccccc1)c1cc(Br)ccc(=O)c1O`, the “activity change, negative = inhibition” value was -15.1%. For `CCCc1cnc(NCCNCC(O)COc2ccc(Cl)c(Cl)c2)nc1` (centres undefined), the Potency was 31.6 µM (active). With `COc1ccc(O)c(/C=N/NC(=O)CCC(=O)Nc2cccc(C)c2)c1` the Potency was 10 µM (active). In the case of `O=C(c1ccc(CS(=O)Cc2ccccc2Cl)o1)N1CCN(c2cccc(Cl)c2)CC1` (centres undefined), the Potency is reported as 20 µM (active). With `Cc1cc(C)c2c(N)c3cccc(C)c3nc2n1` the Potency was 10 µM (active). In the case of `CS(=O)(=O)N1CCC(Oc2cccc(C(=O)NCCCC3CCCC3)c2)CC1`, the Potency is reported as 14.1 µM (active). For `COc1cccc2c1C1COC3C4CC(C(=O)O)C(C(C2)N13)N4C` (centres undefined), the Potency was 12.6 µM (active). Compound `Cn1c(=O)c2c(nc(SCCN3CCOCC3)n2Cc2cccc3ccccc23)n(C)c1=O` has an activity change, negative = inhibition of -18.8% [at 11.4 µM]. For `Cc1ccc(C)c(/C=C/C(=O)c2ccccc(=O)c2O)c1`, the “activity change, negative = inhibition” value was -25.3%. In the case of `Cc1ccc2nc(-c3ccccc3)nn2c1`, the Potency is reported as 2 µM (active). `CCOc1ccccc1NC(=O)N1CCC(c2nc3ccccc3[nH]2)CC1` gave an activity change, negative = inhibition of 28.9% [at 11.4 µM]. Compound `CNc1ccccc1C(=O)OC(C)C(=O)Nc1ccc(Cl)cn1` (centres undefined) has an activity change, negative = inhibition of 94.6% [at 11.4 µM]. Compound `O=C(Nc1nc(-c2ccc(F)c(F)c2)cs1)Nc1ccc(F)cc1F` has an activity change, negative = inhibition of 6.09% [at 11.4 µM]. In the case of `O=c1[nH]c(CN2CCN(c3ncccn3)CC2)nc2c(Br)cc(Br)cc12`, the activity change, negative = inhibition is reported as -16.4% [at 11.4 µM]. For `O=C(c1ccco1)N1CCCC(c2nc(-c3ccc(S(=O)(=O)NCc4ccccc4)cc3)no2)C1` (centres undefined), the Potency was 11.2 µM (active). For `O=C(Nc1ccc2oc(=O)ccc2c1)c1ccc(-c2cccc(Cl)c2)o1`, the “activity change, negative = inhibition” value was -21.8%. For `Cc1cc(Cl)ccc1-c1cc2nc(NCCCN(C)C)n(C)c(=O)c2s1`, the activity change, negative = inhibition was 5.92% [at 11.4 µM]. For `CC[C@@H]1C(c2cccc(Cl)c2)=NN(c2ccc(Br)cc2)[C@H]1C(=O)N1CCOC1=O`, the “activity change, negative = inhibition” value was 3.07%. With `O=C(COc1nsnc1N1CCOCC1)N/N=C/c1ccccc1O` the Potency was 11.2 µM (active). In the case of `CCOc1ccc(-c2c[n+]3c(n2-c2ccccc2)CCCCC3)cc1`, the Potency is reported as 6.31 µM (active). In the case of `Oc1ccc(Cc2ccccc2)c2cccnc12`, the Potency is reported as 11.2 µM (active). For `COC(=O)N/N=C/c1cn(CC(C)COc2ccccc2)c2ccccc12` (centres undefined), the Potency was 17.8 µM (active). For `COc1ccccc1-c1ccc2c(c1)C(C)(Cc1cccc(F)c1)C(=O)N2` (centres undefined), the Potency was 28.2 µM (active). For `O=C(CN1CCCC1)N/N=C/c1c(O)ccc2ccccc12`, the Potency was 1.78 µM (active). For `CCOc1ccc(/C=C/[N+](=O)[O-])c2ccccc12`, the Potency was 15.8 µM (active). With `COc1ccc(-c2csc(NC(=O)C3CCN(c4ncnc5sc(C)c(C)c45)CC3)n2)cc1OC` the Potency was 3.55 µM (active). With `O=C1c2cccc3c([N+](=O)[O-])ccc(c23)C(=O)N1c1ccc(Cl)cn1` the Potency was 20 µM (active). In the case of `CCc1ccc(-c2nc(CS(=O)CC(=O)NCc3ccco3)c(C)o2)cc1` (centres undefined), the Potency is reported as 0.501 µM (active). `Cc1cnc(NC(=O)C2CC(=O)N(c3cccc(Cl)c3)C2)s1` (centres undefined) gave an activity change, negative = inhibition of 51.5% [at 11.4 µM]. Compound `COc1ccc(CC(N)c2csc(NC(=O)c3cc(C(C)(C)C)nn3Cc3ccccc3)n2)cc1` (centres undefined) has an activity change, negative = inhibition of -13.8% [at 11.4 µM]. With `CC1Cc2cc(-c3csc(NC(=O)Cc4cccs4)n3)ccc2N1S(C)(=O)=O` (centres undefined) the Potency was 1.41 µM (active). In the case of `CCOC(=O)COc1ccc(Br)cc1/C=C/c1[nH]c(=O)[nH]c(=O)c1[N+](=O)[O-]`, the activity change, negative = inhibition is reported as 3.24% [at 11.4 µM]. In the case of `Cn1c(NCCN2CCCC2)nc2cc(-c3ccsc3)sc2c1=O`, the “activity change, negative = inhibition” value is reported as -18.1%. With `Cc1nc(-c2c(C(F)(F)F)noc2-c2ccc(O)cc2O)cs1` the Potency was 11.2 µM (active). With `O=C1C=C(Nc2ccccc2O)c2ccccc2C1=O` the Potency was 10 µM (active). With `COc1ccc(Nc2nc(N3CCCC3)c3ccccc3n2)cc1` the Potency was 10 µM (active). In the case of `Nc1nc(N)c2cc(Sc3ccc4ccccc4c3)ccc2n1`, the Potency is reported as 10 µM (active). With `CC(=O)Nc1cc(-c2ccc(C(=O)NC3CC3)cc2)cn2c(-c3cccc(C(C)=O)c3)cnc12` the “activity change, negative = inhibition” value was 3.81%. For `NNC(=O)c1nc(-c2ccccc2)cc(-c2ccccc2)n1`, the “activity change, negative = inhibition” value was 23.1%. With `CC(C)CCNC(=O)COc1cccc2c1OC(C)(C)C2` the “activity change, negative = inhibition” value was -14.5%. For `Cn1nccc1C(=O)N1CCCC(C(=O)c2cccc3ccccc23)C1` (centres undefined), the “activity change, negative = inhibition” value was -16.4%. With `Cc1cc(N2CCN(Cc3nc(-c4ccc(Cl)cc4)oc3C)CC2)cc(C)n1` the Potency was 25.1 µM (active). For `c1ccc(CNc2nc(-c3ccccn3)nc3ccccc23)cc1`, the Potency was 4.47 µM (active). With `O=c1c2ccc(Cl)cc2nc(-c2ccc([N+](=O)[O-])cc2)n1O` the Potency was 7.94 µM (active). `CCNc1ccc(Br)cc(C(=O)/C=C/c2ccccc2Cl)c1=O` gave an activity change, negative = inhibition of -8.42% [at 11.4 µM]. With `CC1(C)Cc2ccccc2C2=NNC(=O)C2=N1` the Potency was 25.1 µM (active). With `CCOC(=O)c1c(SCCN2CCCCC2)n(-c2ccccc2)c(=S)n(-c2ccccc2)c1=O` the Potency was 22.4 µM (active). In the case of `Cc1cc(C)c2nc(NNC(=O)c3ccc(S(=O)(=O)N4CCc5ccccc5C4)cc3)sc2c1`, the Potency is reported as 3.16 µM (active). With `CC(C)C[C@H](NC(=O)c1[nH]cnc1C(=O)Nc1ccc(CNC(=O)OC(C)(C)C)cc1)C(=O)OCc1ccccc1` the activity change, negative = inhibition was -24.4% [at 11.4 µM]. In the case of `CCN1CCN(CCCNC(=O)c2ccc(/C=C3/Sc4ccccc4N(Cc4ccccc4F)C3=O)cc2)CC1`, the “activity change, negative = inhibition” value is reported as 12.2%. For `Cc1cnc(NC(=O)CCCc2nc3ccccc3s2)s1`, the “activity change, negative = inhibition” value was 91.3%. In the case of `CN(C)c1nc(N/N=C/c2c[nH]c3ccccc23)nc(N2CCOCC2)n1`, the activity change, negative = inhibition is reported as -16.1% [at 11.4 µM]. In the case of `Cn1nnnc1Sc1ncnc2scc(-c3ccsc3)c12`, the Potency is reported as 11.2 µM (active). With `COc1ccc2c(c1)CC(N1CCN(C)CC1)c1cc(OC)ccc1S2` (centres undefined) the Potency was 28.2 µM (active). In the case of `CS(=O)(=O)Nc1cccc(NC(=O)c2cccc3c(-c4cccc(C(N)=O)c4)coc23)c1`, the “activity change, negative = inhibition” value is reported as -17.1%. With `COc1ccc(-c2c[n+]3c(n2-c2ccc(C)cc2)CCCCC3)cc1` the Potency was 6.31 µM (active). With `O=C(CCC(=O)Nc1ccc(Br)cc1)N/N=C/c1ccccc1O` the Potency was 1.26 µM (active). In the case of `Cc1ccccc1NC(=O)Nc1nc(C(N)C2CCCCC2)cs1` (centres undefined), the “activity change, negative = inhibition” value is reported as -17.1%. For `Oc1c(C(Nc2ccccn2)c2ccccn2)ccc2cccnc12` (centres undefined), the Potency was 2.82 µM (active). In the case of `O=C(N/N=C/c1ccccc1O)C1CC(=O)N(c2ccc(Cl)cc2)C1` (centres undefined), the Potency is reported as 0.631 µM (active). In the case of `Cc1noc(C)c1CSCC(=O)Nc1nc(-c2ccc(F)c(F)c2)cs1`, the Potency is reported as 25.1 µM (active). `CCN(CC)CCNc1ccnc2cc(Cl)ccc12` showed an activity change, negative = inhibition of -15.4% [at 11.4 µM]. With `CCn1c2ccccc2c2cc(NC(=O)COC(=O)C3CCC(=O)N3)ccc21` (centres undefined) the “activity change, negative = inhibition” value was 18.1%. In the case of `CC(C)(C)c1ccc(NC(=O)N2CCCN(c3c(Cl)cncc3Cl)CC2)cc1`, the “activity change, negative = inhibition” value is reported as -11.8%. With `Cc1ccc(C(=O)N/N=C/c2nc3ccccc3n2C)cc1` the “activity change, negative = inhibition” value was -21.7%. For `CC(=O)Oc1ccc(N(C(C)=O)S(=O)(=O)c2cccs2)c2ccccc12`, the Potency was 25.1 µM (active). For `Cc1[nH]c(-c2ccc(F)cc2)cc1C(=O)N1CCN(c2ccc(Cl)cc2)CC1`, the Potency was 22.4 µM (active). For `COc1cccc(/C=N/NC(=O)CNC(=O)C2COc3ccccc3O2)c1O` (centres undefined), the Potency was 7.94 µM (active). With `C=CCc1cccc(/C=N/NC(=O)CNc2ccccc2)c1O` the Potency was 2 µM (active). In the case of `COc1cccc(C=NNC(=O)c2ccncc2)c1O`, the Potency is reported as 15.8 µM (active). For `CCN1CC2=C(OC(N)=C(C#N)C2c2cccs2)/C(=C\c2cccs2)C1` (centres undefined), the activity change, negative = inhibition was -3.4% [at 11.4 µM]. With `O=C1CCCC(O)=C1C=NCc1ccccc1` the activity change, negative = inhibition was 6.36% [at 11.4 µM]. For `COc1ccc(N(C)S(=O)(=O)c2ccc(Cl)c(C(=O)NCCc3ccc(Cl)cc3)c2)cc1`, the Potency was 14.1 µM (active). For `COc1cccc(C(=O)Nc2nc(-c3ccc(S(=O)(=O)N4CCOCC4)cc3)cs2)c1`, the Potency was 2.82 µM (active). In the case of `Cc1ccc(C)c(S(=O)(=O)N2CCN(c3ncnc4sccc34)CC2)c1`, the Potency is reported as 1.41 µM (active). In the case of `CC(C)N(C(=O)N1CCN(c2ccnc3cc(Cl)ccc23)CC1)C(C)C`, the Potency is reported as 12.6 µM (active). For `CCOC(=O)c1cnc2ccc(OC)cc2c1Nc1ccc(N2CCN(C)CC2)cc1`, the “activity change, negative = inhibition” value was -24.8%. For `COCCCNCCCOc1ccc(Cl)cc1C(C)(C)C`, the Potency was 22.4 µM (active). In the case of `NC(=O)CC(NC(=O)Cc1ccc(Br)cc1)c1ccc(NC2CCCC2)c([N+](=O)[O-])c1` (centres undefined), the Potency is reported as 3.16 µM (active). In the case of `O=C(NCc1ccco1)c1ccc(-c2cccc(Cl)c2)o1`, the “activity change, negative = inhibition” value is reported as 34.1%. For `O=C1c2cc(Cl)ccc2-c2c(O)cc(Cl)cc21`, the “activity change, negative = inhibition” value was -8.29%. With `CCC(C)(C)c1ccc(Oc2ccc(N)cc2)cc1` the Potency was 2 µM (active). For `Cc1ccc(-n2c(-c3ccccc3)c[n+]3c2CCc2ccccc2-3)c(C)c1`, the Potency was 0.794 µM (active). In the case of `Cc1ccc(OCC(O)Cn2c(=N)n(CCN3CCCCC3)c3ccccc32)cc1` (centres undefined), the “activity change, negative = inhibition” value is reported as -13.4%. In the case of `NC(=O)Cn1c(=O)n(CCc2ccccc2)c(=O)c2c3c(sc21)CCCC3`, the “activity change, negative = inhibition” value is reported as 10.9%. In the case of `CCc1ccc(-c2csc(NC(=O)C3CC(=O)N(c4ccc5c(c4)OCCO5)C3)n2)cc1` (centres undefined), the Potency is reported as 10 µM (active). In the case of `C=CCc1cccc(/C=N/NC(=O)c2ccccc2Br)c1O`, the Potency is reported as 10 µM (active). For `CN(C)CCOc1ccc(-c2c(-c3ccccc3)sc3ccccc23)cc1`, the Potency was 22.4 µM (active).
